# Bioassay records deposited in PubChem BioAssay by National Center for Advancing Translational Sciences (NCATS).
# HT1080-NT tox – kills 2HG-producing HT-1080-NT fibrosarcoma cells; HT-1080-NT fibrosarcoma viability, CellTiter-Glo ATP luminescence, 48 h; 360,000 compounds, 1.6% hits; Potency, µM (top dose mostly 46.1 µM), inactives show at the top dose activity, negative = less viability, hits mostly cytotoxic;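 further: NT is the 2HG producing partner of a matched IDH1 knockdown line; 0% = DMSO-treated cells and -100% = media-only wells without cells; nearly all actives have a fitted effect of over 55% in size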
#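 Compounds were tested in concentration-response format on HT-1080-NT cells for 48 hours at 37 degrees C. Cell viability came from CellTiter-Glo luminescence; curves were classified by r2, response magnitude and activity.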
# KB-3-1 cytotox – KB-3-1 parental cell cytotoxicity | KB-3-1 viability, CellTiter-Glo ATP luminescence, 72 h | Potency, µM (series often up to 46.1 µM), most hits filed as cytotoxic | 400,000 compounds, 1.4% hits | AID 1347075; further: on the % scale 0 is the no-effect control and ±100 the full control effect; nearly all actives have a fitted effect of over 60% in size
#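 KB-3-1 parental drug-naive adenocarcinoma cells in DMEM/10% FBS, incubated 72 h at 37 C with pin-transferred compounds across a concentration series. Viability by CellTiter-Glo luminescence; concentration-response curves fitted after normalization.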
# MCF10A rereplic – inducers of DNA re-replication in MCF 10A breast cells; MCF 10A DNA re-replication, Hoechst nuclear intensity, 48 h; Potency, µM (top dose mostly 46.1 µM), without a hit: at the highest dose activity, positive = re-replication, usual class: activators; 350,000 compounds, 2.9% hits; AID 624296; further: % of control where 0% means no effect; nearly all actives have a fitted effect of over 50% in size
# KB-V1 MDR tox – kills drug-selected multidrug resistant KB-V1 cells; 400,000 compounds, 3.4% hits; Potency, µM (doses to about 46.1 µM), most hits filed as cytotoxic; KB-V1 MDR cells viability, CellTiter-Glo, 72 h; further: on the % scale 0 is the no-effect control and ±100 the full control effect; nearly all actives have a fitted effect of over 60% in size
#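 KB-V1 cells (P-gp-expressing MDR subline of KB-3-1) in phenol-red-free DMEM with 10% FBS were exposed to library compounds over a concentration series for 72 h at 37 degrees C. Viability read by CellTiter-Glo luminescence; concentration-effect curves fitted after normalization.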
# SW480 rereplic – inducers of DNA re-replication in SW480 colon cancer cells | SW480 DNA re-replication, Hoechst DNA content imaging, 48 h | Potency, µM (series often up to 46.1 µM), inactives show top-dose re-replication activation, most hits filed as activators | 340,000 compounds, 1.8% hits | AID 624297; further: % of control where 0% means no effect; nearly all actives have a fitted effect of over 55% in size
#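 First, 250 cells per well were seeded. Next, compound or vehicle (23 nL) was pinned in, plates sat 48 hr at 37 C. Finally Hoechst was added for 40 min before fluorescence scanning.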
# HT1080 IDH1KD tx – kills HT-1080 cells with IDH1 knockdown. AID 686971. 360,000 compounds, 2% hits. Potency, µM (highest dose often 46.1 µM), for inactives: top-dose activity, negative = toxicity, most hits filed as cytotoxic. HT-1080 IDH1 knockdown viability, ATP luminescence, 48 h;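 further: 0% = DMSO wells and -100% = cell-free medium wells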
#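 In this qHTS, HT-1080 cells depleted of IDH1 are exposed for 48 h at 37 °C to compound titrations. Toxicity is scored from CellTiter-Glo luminescence, with DMSO as full viability and medium alone as none.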
# Active calls of the source: *; i = inactive; ? = inconclusive; . = no result shown; [ ] = another dose, or the depositor's remark. Most compounds without a hit are left out; they make up all but 8% or so of the library. The call rests on the fitted dose curve; in most records, active means well fitted curve in the direction sought with a large enough effect; inconclusive means small, poorly fitted or top-dose-only effect, or another doubt; inactive means no such curve, though single readings can be large; an effect the other way counts as inactive or inconclusive. Potency means the concentration at half of the fitted maximal effect.
SMILES,HT1080-NT tox,KB-3-1 cytotox,MCF10A rereplic,KB-V1 MDR tox,SW480 rereplic,HT1080 IDH1KD tx
Cc1ccc(C(=O)COC(=O)CCNS(=O)(=O)c2ccccc2F)cc1,0.1%,i,11.1%,?,-8.2%,-5.7%
COc1cccc(CNc2ncc(C(=O)Nc3cc(OC)c(OC)c(OC)c3)c(C)n2)c1,?,8.2µM*,?,i,?,?
Cc1ccc(/C=C/c2ccc3cccc(O)c3n2)s1,-21.2%,?,25.3%,i,?,-21.8%
CC1C(=O)C(C)C(c2cc(Br)ccc2O)NC1c1cc(Br)ccc1O (stereo not given),13µM*,?,23.1µM*,?,?,?
COc1cccc2nc3c(C(=O)NCCN(C)C)cccc3cc12,?,?,-8.8%,9.2µM*,9.2µM*,9.2µM*
C=CCc1cccc(/C=N/NC(=O)c2ccc3nc[nH]c3c2)c1O,?,?,20.6µM*,i,?,?
COc1cc(C(=O)Nc2cccc(-c3nc4cc(C)ccc4o3)c2C)cc(OC)c1OC,-29.1%,i,7.31µM*,i,1.2%,?
COc1ccc(/C=C2\SC(=O)N(CCNC(=O)Cc3coc4cc(OC)ccc34)C2=O)cc1,-9.8%,?,7.4%,5.8µM*,12.8%,-6.5%
COc1ccc(S(=O)(=O)Nc2cccc(Cl)c2)cc1OC,3.0%,i,-0.2%,i,-6.9%,-0.8%
CC1(C)CC(=O)N(Cc2ccccc2)C(=O)C1,14.2%,i,-0.3%,i,9.2µM*,12.1%
COc1cc(/C=C/C(=O)N2CCOCC2)ccc1OCc1ccccc1,-3.7%,?,42.7%,i,-4.4%,-10.4%
O=P(O)(O)C(O)(Cc1cccnc1)P(=O)(O)O,.,.,-7.5%,.,-10.7%,.
Cc1ccc(C)c(N(C(=O)Cn2nnc(-c3cccs3)n2)C(C(=O)NC2CCCC2)c2ccncc2)c1 (stereo not given),4.5%,i,-180.4%[0.0737 µM],i,-28.0%,17.7%
CC(C)OC(=O)CSc1nc(N)c(C#N)c(-c2cccs2)c1C#N,?,i,?,20.6µM*,?,-15.9%
COc1c(C)cc(S(=O)(=O)Nc2cccc(-c3ccc(N4CCOCC4)nn3)c2)c(C)c1C,.,20.6µM*,.,i,.,.
CCN(C(=O)COC(=O)c1ccc(Cl)c(N)c1)C1CCS(=O)(=O)C1 (stereo not given),6.9%,i,5.7%,i,-72.2%,0.4%
Cc1onc(-c2ccccc2Cl)c1C(=O)c1ccccc1,6.3%,i,8.9%,i,-2.4%,10.2%
COc1ccc(S(=O)(=O)n2nc(OC(=O)c3c(-c4ccccc4Cl)noc3C)cc2N)cc1,?,?,1.64µM*,i,-3.9%[9.22 µM],?
Cc1csc(=O)n1CC(=O)OCC(=O)c1c(N)n(CC(C)C)c(=O)n(C)c1=O,-11.3%,i,?,i,6.51µM*,-2.2%
O=c1c2ccccc2nc(-c2cccs2)n1-c1cccc2ccccc12,2.5%,?,22.3%,23.1µM*,-131.2%,1.0%
CCCOC(=O)CSC1=C(C#N)C(c2ccccc2OCC)C(C#N)C(=O)N1 (stereo not given),-14.2%,i,2.7%,i,-2.9%,-8.3%
CCCc1cnc(Nc2nc(C(N)Cc3ccc(C(F)(F)F)cc3)cs2)nc1 (stereo not given),16.4µM*,?,.,?,.,?
COc1ccc(-c2c(-c3ccc(O)cc3O)n[nH]c2C(F)(F)F)cc1,?,i,?,i,11.6µM*,?
O=C(Nc1ccc(F)c(Cl)c1)C1CCCCC1,11.0%,i,-5.1%,i,-0.6%,15.3%
CC(O)(c1ccccc1)c1nc(-c2ccc(F)c(Cl)c2)cs1 (stereo not given),?,i,.,i,.,?
SMILES,HT1080-NT tox,KB-3-1 cytotox,MCF10A rereplic,KB-V1 MDR tox,SW480 rereplic,HT1080 IDH1KD tx
Fc1ccc(N2C(=S)SC(=Nc3ccccc3)C2=Nc2ccccc2)cc1,-4.7%,i,6.1%,i,-1.9%,-4.4%
CC(C)Cc1c2c([nH]c(=S)c1C#N)CCCC2,8.4%,i,2.9%,?,13µM*,0.0%
CCOC(=O)c1cnn(CCOC(=O)c2ccc(OC)cc2)c1NC(=O)c1ccc(OC)cc1,-4.3%,i,-3.1%,?,6.9%,-4.2%
COC(=O)c1cc(OC)c(OC)cc1NCC(=O)Nc1ccc(C)cc1,-0.2%,i,2.0%,23.1µM*,-50.6%,1.8%
CCOC(=O)c1sc2ncn(CC(=O)Nc3cc(C)cc(C)c3)c(=O)c2c1C,.,i,.,i,.,.
O=c1c2cccnc2n(Cc2ccc(Cl)cc2)c(=O)n1Cc1ccc(F)cc1,.,i,.,?,.,.
Cc1ccc(NC(=O)CN(C)C(=O)c2ccc3[nH]c4c(c3c2)CC(C)CC4)cc1 (stereo not given),-17.0%,?,?,14.6µM*,?,-17.2%
COc1ccc(CNC(=O)c2sc(=O)n(Cc3ccc(C)cc3)c2C)cc1OC,3.7%,i,.,18.4µM*,.,-1.3%
Cc1ccc(NC(=O)CSc2nc3ccccc3n2CC(=O)N(C)C2CCCCC2)cc1C,.,i,.,i,.,.
COc1ccc(NC(=O)CC2C(=O)N(C)C(=S)N2Cc2ccco2)cc1 (stereo not given),-2.6%,i,-4.4%,i,-0.8%,2.7%
COc1ccccc1NC(=O)C12CC3CC(C1)CC(c1ccc(C)cc1)(C3)C2,-11.8%,i,7.1%,16.4µM*,13.6%,-1.1%
COc1ccc(-c2cc(C(=O)Oc3cccc(C)c3)c3cc(C)ccc3n2)cc1,.,i,.,?,.,.
COc1ccc(C(=O)N/N=C(\Cc2ncc[nH]2)c2ccccc2)cc1,?,i,?,?,9.2µM*,?
COCCOC(=O)c1[nH]c2c(c1C)C(=O)CC(c1ccc(N(C)C)cc1)C2 (stereo not given),3.7%,i,8.3%,i,-3.3%,1.4%
O=c1c2c(nc3c(-c4cccc(Br)c4)c[nH]n13)CCCC2,-10.2%,i,-68.5%[0.0737 µM],i,?,-13.1%
CCC(CC)NC(=O)CON=C1c2ccccc2-c2ccccc21,-28.4%,i,1.6%,23.1µM*,-153.2%,-22.0%
Clc1ccc2c(N/N=C/c3ccc(Br)cc3)ccnc2c1,?,?,2.59µM*,i,18.4µM*,?
Cc1ccc(-c2nc(CS(=O)CC(=O)NC3CC3)c(C)o2)cc1 (stereo not given),5.9%,i,20.6µM*,i,-1.6%,9.7%
N#C/C(=C\c1cccnc1)c1ccc(Br)cc1,8.6%,i,17.0%,i,3.0%,8.4%
N=c1sc2ccccc2n1-c1ccccc1,-9.7%,?,?,?,?,?
CCCCNC(=O)C[C@@H]1C[C@@]2(C(=O)OCC)CCC=C2N(Cc2ccc3c(c2)OCO3)C1=O,6.2%,i,.,i,.,1.7%
